Results: PubChem BioAssay (EPA / NIEHS)
Calls of active or inactive are those of the source. The calls were made as follows: active = hit-call score of the fitted dose curve at least 0.9, where 1 is the maximum; inactive = score below 0.9.

Each compound was assayed on Interleukin-8 (IL8), CXCL8 (gene 3576) (assay: BSK_CASM3C_IL8: BioMAP Diversity Plus: CASM3C Assay for Interleukin-8 (IL8) Biomarker Activity (AID 2283042;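 also: IL-8 protein level quantified by ELISA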)). Details: primary human coronary artery smooth muscle cells; actives raise or lower the signal.

Structure (SMILES)	outcome
COCCOC[C@H](CC1(C(=O)NC2CCC(C(=O)O)CC2)CCCC1)C(=O)Oc1ccc2c(c1)CCC2 (stereo partly drawn)	inactive
CC(=O)OC/C=C(\C)CCC=C(C)C	inactive
Cc1cccc(Nc2cc(Cl)nc(SCC(=O)O)n2)c1C	inactive
CC=Cc1ccc(O)c(OC)c1	inactive
CCNc1cccc(C)c1	inactive
O=C(OCCCCCOC(=O)c1ccccc1)c1ccccc1	inactive
O=c1[nH]cc(F)c(=O)[nH]1	inactive
NCC1(Cc2noc(=O)[nH]2)CCCCC1	inactive
Oc1ccc2ccccc2c1N=Nc1ccccc1	inactive
Cc1cc(=O)[nH]c(=S)[nH]1	inactive
NC(=O)Cn1c(=O)cc(CCN2CCN(c3nccc4sccc34)CC2)c2ccc(F)cc21	inactive
CC(C)c1ccc(C(=O)N=C(N)N)cc1S(C)(=O)=O	inactive
C1CCC(SSC2CCCCC2)CC1	inactive
CCCCN(CCCC)CCCC	inactive
OC[C@@H](O)[C@@H](O)[C@H](O)[C@H](O)CO	inactive
CC(C)(C)c1cc(O)c(C(C)(C)C)cc1O	inactive
NS(=O)(=O)c1cc2c(cc1Cl)NCNS2(=O)=O	inactive
Cc1nc(-c2ccc3c(c2)CCN(CCC2CCC(NC(=O)/C=C/c4ccc(F)cc4)CC2)CC3)no1 (stereo not drawn)	inactive
CC(=O)C(C)=CC1C(C)=CCCC1(C)C (stereo not drawn)	inactive
CCCCCCOCCO	inactive
C[Si]1(C)O[Si](C)(C)O[Si](C)(C)O[Si](C)(C)O1	inactive
Oc1ccc2c(c1)OC[C@@H](N1CCC(O)(c3ccc(F)cc3)CC1)[C@H]2O	inactive
CN1CCN(Cc2cc(-c3ccc4[nH]c(=O)oc4c3)co2)[C@@H](c2ccc(F)cc2)C1	inactive
CCOC(=O)C(C)(C)Oc1ccc(Cl)cc1	inactive
C=CCc1ccc(O)c(OC)c1	inactive
COc1cc(S(=O)(=O)O)c(C)cc1N=Nc1c(O)ccc2cc(S(=O)(=O)O)ccc12	inactive
CCCc1cc(=O)[nH]c(=S)[nH]1	inactive
O=[N+]([O-])C(CO)(CO)CO	inactive
CC1=C(/C=C/C(C)=C/C=C/C(C)=C/CO)C(C)(C)CCC1	inactive

The compounds below were run on Human Leukocyte Antigen - DR isotype (HLADR), HLA-DRA (gene 3122) (assay: BSK_CASM3C_HLADR: BioMAP Diversity Plus: CASM3C Assay for Human Leukocyte Antigen - DR isotype (HLADR) Biomarker Activity (AID 2283043;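 also: cell-surface HLA-DR protein level quantified by ELISA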)). Details: primary human coronary artery smooth muscle cells; actives raise or lower the signal.

Structure (SMILES)	outcome	AC50
COCCOC[C@H](CC1(C(=O)NC2CCC(C(=O)O)CC2)CCCC1)C(=O)Oc1ccc2c(c1)CCC2 (stereo partly drawn)	inactive	–
CC(=O)OC/C=C(\C)CCC=C(C)C	inactive	–
Cc1cccc(Nc2cc(Cl)nc(SCC(=O)O)n2)c1C	inactive	–
CC=Cc1ccc(O)c(OC)c1	inactive	–
CCNc1cccc(C)c1	inactive	–
O=C(OCCCCCOC(=O)c1ccccc1)c1ccccc1	inactive	–
O=c1[nH]cc(F)c(=O)[nH]1	inactive	–
NCC1(Cc2noc(=O)[nH]2)CCCCC1	inactive	–
Oc1ccc2ccccc2c1N=Nc1ccccc1	inactive	–
Cc1cc(=O)[nH]c(=S)[nH]1	inactive	–
NC(=O)Cn1c(=O)cc(CCN2CCN(c3nccc4sccc34)CC2)c2ccc(F)cc21	inactive	–
CC(C)c1ccc(C(=O)N=C(N)N)cc1S(C)(=O)=O	inactive	–
C1CCC(SSC2CCCCC2)CC1	–	30.5 µM (active)
CCCCN(CCCC)CCCC	inactive	–
OC[C@@H](O)[C@@H](O)[C@H](O)[C@H](O)CO	inactive	–
CC(C)(C)c1cc(O)c(C(C)(C)C)cc1O	inactive	–
NS(=O)(=O)c1cc2c(cc1Cl)NCNS2(=O)=O	inactive	–
Cc1nc(-c2ccc3c(c2)CCN(CCC2CCC(NC(=O)/C=C/c4ccc(F)cc4)CC2)CC3)no1 (stereo not drawn)	–	9.3 µM (active)
CC(=O)C(C)=CC1C(C)=CCCC1(C)C (stereo not drawn)	inactive	–
CCCCCCOCCO	inactive	–
C[Si]1(C)O[Si](C)(C)O[Si](C)(C)O[Si](C)(C)O1	inactive	–
Oc1ccc2c(c1)OC[C@@H](N1CCC(O)(c3ccc(F)cc3)CC1)[C@H]2O	inactive	–
CN1CCN(Cc2cc(-c3ccc4[nH]c(=O)oc4c3)co2)[C@@H](c2ccc(F)cc2)C1	inactive	–
CCOC(=O)C(C)(C)Oc1ccc(Cl)cc1	inactive	–
C=CCc1ccc(O)c(OC)c1	inactive	–
COc1cc(S(=O)(=O)O)c(C)cc1N=Nc1c(O)ccc2cc(S(=O)(=O)O)ccc12	inactive	–
CCCc1cc(=O)[nH]c(=S)[nH]1	inactive	–
O=[N+]([O-])C(CO)(CO)CO	inactive	–
CC1=C(/C=C/C(C)=C/C=C/C(C)=C/CO)C(C)(C)CCC1	inactive	–
